# Experimental data as given in PubChem BioAssay (NCI).
# The panel holds about 79,000 compounds, 15% with a hit somewhere; the sample as a whole holds those more often. Values without a mark were called inactive. Calls of active or inactive are those of the source. Cut-off read from the data, not from the text of the source: active = growth inhibition above about 70%; inactive = the rest.
# Key:
# [1] = NCI Yeast Anticancer Drug Screen. Data for the rad50 strain (AID 155);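 note: 0% = growth of vehicle-only cultures of the same strain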; details: S. cerevisiae rad50 strain growth inhibition; at 50.0 µM; hits give high values
# Summary of the method: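 DNA repair mutant yeast, compound exposure, growth read-out; inhibition is taken relative to vehicle.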
# [2] = NCI Yeast Anticancer Drug Screen. Data for the mec2-1 strain (AID 157); details: S. cerevisiae mec2-1 strain, at 50.0 µM, hits give high values
# Summary of the method: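 Cells of the genetically defined mec2-1 yeast strain are incubated with test compound. Inhibition of growth is calculated against vehicle-treated controls.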
# [3] = NCI Yeast Anticancer Drug Screen. Data for the sgs1 mgt1 strain (AID 161);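 note: 0% = growth of cultures given vehicle only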; details: S. cerevisiae sgs1 mgt1 strain, at 50.0 µM, hits give high values
# Summary of the method: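 Test agents were incubated with a DNA-repair-mutant yeast strain. Growth was then read and compared against vehicle-treated controls.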
# [4] = NCI Yeast Anticancer Drug Screen. Data for the cln2 rad14 strain (AID 165);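 note: 0% = growth equal to vehicle treated cultures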; details: S. cerevisiae cln2 rad14 strain, at 50.0 µM, hits give high values
# Summary of the method: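 The screen exposed genetically defined yeast (cln2 rad14) to test compounds and scored growth inhibition relative to vehicle-treated controls.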
# [5] = NCI Yeast Anticancer Drug Screen. Data for the bub3 strain (AID 167); details: S. cerevisiae bub3 mutant strain, at 50.0 µM, hits give high values
# Summary of the method: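 In this screen, a yeast mutant lacking normal mitotic checkpoint function is challenged with compound. Relative growth versus vehicle gives the inhibition value.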
# [6] = NCI Yeast Anticancer Drug Screen. Data for the mlh1 rad18 strain (AID 175); details: S. cerevisiae mlh1 rad18 strain growth inhibition; at 50.0 µM; hits give high values
# Summary of the method: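 Compound-treated yeast growth, normalised to vehicle controls. Strain bears defined DNA repair mutations.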
SMILES,growth inhibition [1],growth inhibition [2],growth inhibition [3],growth inhibition [4],growth inhibition [5],growth inhibition [6]
c1ccc2c(c1)N=C(NNC1=Nc3ccccc3SC1)CS2,2.35%,-2.85%,2.4%,-0.55%,1.25%,0.65%
NC(=O)C1C2C=CC(O2)C1C(=O)O (configuration not stated),-26.6%,-12.9%,-10.3%,-23.6%,-1.9%,5.4%
Cc1c(C)c(C(C)O)c(C)c(C(C)O)c1C (configuration not stated),4.55%,5.65%,17.6%,21.6%,11.7%,18.6%
O=c1[nH]cc(CCOCc2ccccc2)c(=O)[nH]1,-4.3%,-8.15%,0.3%,34.2%,-10.4%,-17%
NC(=O)c1nnsc1N/N=C/c1ccc([N+](=O)[O-])cc1,8.85%,25.9%,-25.1%,-2.05%,-20.1%,-5.1%
CC#CC(O)(C(=O)OC1CCCN(C)C1)C1=CC=CCC1 (configuration not stated),11.7%,8.25%,13.2%,5%,-1.75%,27.4%
COc1ccccc1/C(=N\OCCC(=O)O)c1cccs1,2.15%,-0.95%,5.95%,0.65%,-1.25%,-51.1%
CSc1nc(C)c2c(n1)N(c1ccc(Cl)cc1)CC2,1.7%,-32.5%,-16.5%,-35.3%,-17.2%,-30.4%
COc1ccc(C(=O)Nc2ccn(CCOC(=O)c3ccc(OC)cc3)c(=O)n2)cc1,-25.9%,16.9%,-3.1%,-4%,2.8%,-3.55%
CC(/C=N/NC1=NCCCN1)=N\NC1=NCCCN1,-7.05%,-8.75%,-14.3%,8.25%,2.9%,-12.2%
CCOc1ccc(N=Nc2ccc3oc(=O)c(/C(C)=N/NC(=O)CC(=O)Nc4cccc(OC)c4)cc3c2)cc1,44.5%,36%,25.2%,-17.3%,-5%,44.1%
CC(=O)NC(=O)CC(=O)c1ccccc1,-2.2%,-12.8%,-13.4%,13.9%,-4.7%,-18.3%
N#CNc1c2ccccc2nc2ccccc12,-12.1%,1.05%,-16.6%,2.85%,6.5%,-4.75%
Cc1cccc(C)c1NC(=O)/C(=N/NC(N)=S)C(C)C(=O)c1ccc(Cl)cc1 (configuration not stated),12.6%,6.35%,19.6%,13.3%,4.5%,22.3%
CC(=O)NC(Cc1ccccc1)C(=O)Nc1ccc(C)cc1 (configuration not stated),14.3%,0.55%,15.8%,16.6%,11.4%,14.2%
CNC(=O)OCc1c(COC(=O)NC)c2n(c1C)CS(=O)(=O)C2,-6.15%,-16%,-10.4%,6.5%,12.1%,15.5%
CCCCc1ccccn1,-9.1%,4.15%,14.1%,-42.5%,7.4%,16.9%
COc1ccc2[nH]cc(C=O)c2c1,13.3%,-2.95%,-1.65%,7.25%,-2.1%,3.5%
CC1CN(C(=O)Nc2ccc([N+](=O)[O-])cc2)CC(C)O1 (configuration not stated),-16.1%,-36.5%,13.7%,3.5%,-3.65%,6.25%
Cc1nc2cc(Nc3ccccc3C(=O)O)ccc2s1,-43.3%,-36.6%,-50.6%,-0.7%,-22.2%,-25.9%
COC1=CC(=O)C(C)=CC1=O,-2.1%,2.65%,3.5%,7.35%,16.3%,7.5%

SMILES,growth inhibition [1],growth inhibition [2],growth inhibition [3],growth inhibition [4],growth inhibition [5],growth inhibition [6]
CCc1ccc(O[Si](C)(C)C)cc1,5.35%,3.25%,-15.6%,-25.4%,-21.9%,-3.9%
CC(C)Nc1ccc(O)cc1,-21.1%,-40%,-4.2%,-6.3%,-10.3%,-8%
O=S(=O)(O)c1ccc(-c2nc3ccccc3[nH]2)cc1,1.6%,8.5%,4.65%,6%,28.2%,-18.9%
Nc1nc(SCC(=O)c2ccc(F)cc2)sc1C(=O)c1ccc(F)cc1,-9.75%,6.9%,1.4%,1.3%,-0.9%,14%
CC1CC(C)OC(c2ccccc2)O1 (configuration not stated),19.1%,-1.5%,-2.7%,-20.1%,-5%,19.7%
C=C(C)C(=O)OC1C(C(C)CCCO)=C(CO)CC2OC(=O)C(=C)C21 (configuration not stated),-15.9%,-29.1%,-14.5%,-7.7%,-10.3%,-29.1%
NC(=S)N/N=C/C1=C(Cl)c2ccccc2C1,7.45%,6.5%,1.15%,-4.45%,-2.55%,13.2%
O=C(CCSC(=S)Nc1ccc(Cl)cc1)NNc1ccccc1,1.8%,-25.1%,-0.65%,-30.4%,6.6%,18.2%
CC(=O)Nc1cc2c3c(c1)CCCN3CCC2,-24.4%,-14.8%,-38.2%,25.9%,27.6%,-3.6%
COc1ccc(OC)c(N2C(=O)C(=O)C(C(C)=O)C2=O)c1 (configuration not stated),27.7%,-1.95%,7.15%,25.1%,7.65%,16.5%
CC(=O)Nc1c(Cl)cccc1[N+](=O)[O-],-25.1%,-18.8%,-4.75%,-26.4%,-5.8%,5.85%
CC[N+](C)(CC)c1cccc(OC(=O)Nc2ccc(OC)cc2)c1,6%,5.25%,3.35%,-5.7%,1.05%,14.3%
CCOc1cc2c(cc1C(C)c1ccc(OCc3ccccc3)cc1)OCO2 (configuration not stated),6.55%,3.55%,2.7%,1.25%,-2.1%,-20.1%
CSc1cc2c(cc1NC(C)=O)Cc1ccccc1-2,13.4%,-3.75%,0.6%,10.5%,9.15%,-13.4%
Cn1c(=O)c2c(nc(C(=N)SCC(=O)O)n2C)n(C)c1=O,3.1%,16.4%,15.8%,55%,-44.8%,3.8%
COc1ccc(C(=O)C[C@H]2CCC[C@@H](CC(=O)c3ccc(OC)cc3)N2C)cc1,14.4%,5.05%,5.05%,12%,0.25%,8.1%
CCCCCCCCCCCCCCCCCC(=O)OC(C(O)C=O)C(O)C(O)CO (configuration not stated),12.6%,16.3%,22.2%,23.9%,-5.55%,45.8%
COc1ccc(-c2nc(SCC(=O)O)n(-c3ccccn3)c2-c2ccc(OC)cc2)cc1,70.7% (active),66.5%,82.3% (active),83.7% (active),42.9%,77.7% (active)
Cn1c(=O)cc2n(C)c3ccccc3n2c1=O,33.1%,18.6%,1.2%,-5.9%,6.2%,5.8%
C1=CC(=NN=P(c2ccccc2)(c2ccccc2)c2ccccc2)C=C1,21.7%,7.9%,20.3%,19.9%,18.7%,13.5%
COCCCNC(=O)C1=C(C)NC(C)=C(C(=O)NCCCOC)C1,-49%,-64.2%,-10.7%,3.6%,-11.2%,-50.6%
